Pol kappa inh-1: qHTS for Inhibitors of Polymerase Kappa; DNA polymerase kappa (Homo sapiens), Q9UBT6; Potency, µM (highest dose often 107 µM), inactives show at the highest dose activity, negative = inhibition, most hits filed as inhibitors; AID 588579, 2011; purified Pol kappa, fluorescent DNA synthesis assay, 10 min; 400,000 tested, 0.53% active; further: potency means the concentration at half of the fitted maximal effect; on the % scale 0 is the no-effect control and ±100 the full control effect
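First, compounds were pin-transferred onto 10 nM Pol kappa. After 15 min at room temperature, substrate was added to 50 nM final. Fluorescence was then measured kinetically at 0 and 10 min.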
POLB inh: qHTS Assay for Inhibitors of DNA Polymerase Beta; 340,000 tested, 1.3% active; Pol beta primer extension/strand displacement, fluorescence kinetic; AID 485314, 2010; Potency, µM (series often up to 114 µM), inactives show at the top dose activity change, negative = inhibition, actives largely listed as inhibitors; further: potency means the concentration at half of the fitted maximal effect; on the % scale 0 is the no-effect control and ±100 the full control effect
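Kinetic readout of DNA synthesis with strand displacement by Pol beta. Compound and 10 nM enzyme sit 15 min at room temperature; 50 nM substrate starts the reaction, read immediately and at 10 min.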
Pol eta inh-1: qHTS for Inhibitors of Polymerase Eta; Potency, µM (highest dose often 114 µM), inactives show at the highest dose activity change, negative = inhibition, hits mostly inhibitors; recombinant Pol eta, fluorescent DNA replication assay; 390,000 tested, 1.2% active; further: potency means the concentration at half of the fitted maximal effect; on the % scale 0 is the no-effect control and ±100 the full control effect
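Fluorescent replication assay: 50 nM final substrate added after a 15 min room-temperature compound preincubation with 10 nM enzyme. Signal taken at 0 min and again at 10 min.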
PI4K2A inh: qHTS for small molecular inhibitors of PI4K2A | activity change, negative = inhibition, % at 76.9 µM | Phosphatidylinositol 4-kinase type 2-alpha (Homo sapiens), Q9BTU6 | 420,000 tested, 0.13% active | purified PI4K2A, ADP-Glo luminescence, 1 h; hits give low values; in the data active means activity change below about -50%; inconclusive means mostly about -30% to -49%;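 further: -100% = wells without enzyme as full effect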
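Compounds are screened against recombinant PI4K2A using PI as substrate and ATP, the latter dispensed at 300 microM. Reactions run one hour at ambient temperature before ADP-Glo detection; full inhibition defined by wells lacking enzyme.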
Pol iota inh: qHTS for Inhibitors of Polymerase Iota; DNA polymerase iota (Homo sapiens), Q9UNA4; Potency, µM (titrated, usually from 115 µM), inactives show at the top dose activity, negative = inhibition, actives largely listed as inhibitors; 390,000 tested, 1% active; Pol iota fluorescent replication assay, 10 min; further: potency means the concentration at half of the fitted maximal effect
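Fluorescent replication assay read twice, at 0 min and 10 min after adding 50 nM (final) substrate. Enzyme (10 nM) and compounds were first incubated 15 min at room temperature; enzyme-free buffer wells were negative controls.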
PI5P4K alpha inh: qHTS for Inhibitors of phosphatidylinositol 5-phosphate 4-kinase (PI5P4K). Phosphatidylinositol 5-phosphate 4-kinase type-2 alpha (Homo sapiens), P48426. 330,000 tested, 1.2% active. PI5P4Kalpha enzyme, ADP-Glo luminescence, 60 min; hits give low values. AID 652105, 2013. max response, %; active means max response of -50% or lower; inconclusive means between -30% and -50%; inactive means -30% or higher; further: value at the top dose of about 77 µM; on the % scale 0 is the no-effect control and ±100 the full control effect
Target sequence (P48426 whole entry, looked up): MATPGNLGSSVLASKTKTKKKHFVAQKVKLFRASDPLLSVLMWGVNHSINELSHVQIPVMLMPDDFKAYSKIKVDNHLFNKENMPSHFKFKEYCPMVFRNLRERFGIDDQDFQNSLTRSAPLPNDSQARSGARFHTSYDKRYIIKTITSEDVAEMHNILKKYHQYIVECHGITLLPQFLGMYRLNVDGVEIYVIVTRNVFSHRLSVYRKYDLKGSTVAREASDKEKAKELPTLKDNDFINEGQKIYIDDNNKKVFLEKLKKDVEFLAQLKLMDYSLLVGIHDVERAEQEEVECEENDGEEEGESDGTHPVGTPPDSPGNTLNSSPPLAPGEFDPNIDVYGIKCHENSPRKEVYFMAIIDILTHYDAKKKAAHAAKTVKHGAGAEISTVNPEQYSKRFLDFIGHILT
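Enzyme plus substrate dispensed, test compounds pinned in, then ATP (5 microM final) added. After 60 min at RT, ADP-Glo reagent 1 for 45 min and reagent 2 for 30 min preceded luminescence imaging.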
GALK confirm: Confirmation Assay for Inhibitors of Human Galactokinase (GALK). shares compounds with Pol eta inh-1. purified GALK, Kinase-Glo ATP depletion luminescence. Potency, µM (highest dose often 115 µM), for the others: at the top dose activity, negative = inhibition, hits mostly inhibitors. 150 tested, 70% active
Redox cycling: Confirmatory Assay for Inhibitors of Human Galactokinase (GALK): Phenol-HRP redox assay counterscreen; AID 2035, 2009; Potency, µM (doses to about 115 µM), without a hit: at the highest dose activity change, negative = H2O2 signal, actives largely listed as inhibitors; 150 tested, 40% active; Phenol red-HRP H2O2 redox cycling, absorbance 600 nm; shares compounds with Pol eta inh-1
HEK293 tox: Secondary Assay for Inhibitors of Human Galactokinase (GALK): HEK-293 Cell Viability Assay | shares compounds with Pol eta inh-1 | Potency, µM (doses to about 46.1 µM), for inactives: top-dose activity change, negative = cytotoxicity, usual class: inhibitors | HEK-293 viability, ATP luminescence (CellTiter-Glo), 24/48 h | 170 tested, 10% active | AID 2547, 2010; further: potency means the concentration at half of the fitted maximal effect; on the % scale 0 is the no-effect control and ±100 the full control effect
Pol kappa inh-2: qHTS for Inhibitors of Polymerase Kappa: Confirmatory Assay for Cherry-picked Compounds | shares compounds with Pol eta inh-1 | 920 tested, 76% active | Potency, µM, hits mostly inhibitors | AID 720501, 2013 | purified Pol-kappa, fluorescent strand-displacement substrate; further: potency means the concentration at half of the fitted maximal effect
Pol eta inh-2: qHTS for Inhibitors of Polymerase Eta: Confirmatory Assay for Cherry-picked Compounds | Potency, µM, usual class: inhibitors | Pol eta primer extension, TAMRA/BHQ fluorescence, 10 min | 2,600 tested, 64% active | shares compounds with Pol eta inh-1 | AID 720502, 2013; further: potency means the concentration at half of the fitted maximal effect
Numbers without * were called inactive; ? = inconclusive; · = no result shown; [ ] = remark or other dose. Shown are actives, neighbours in structure and some others; about 2.8% of the full set was active somewhere. Unless noted, the call rests on the fitted dose curve; in most records, active means well fitted curve in the direction sought with a large enough effect; inconclusive means small, poorly fitted or top-dose-only effect, or another doubt; inactive means no such curve, though single readings can be large; an effect the other way counts as inactive or inconclusive.

SMILES	Pol kappa inh-1	POLB inh	Pol eta inh-1	PI4K2A inh	Pol iota inh	PI5P4K alpha inh	Pol eta inh-2	others
O=C(CSc1nc2ccccc2[nH]1)NC1CCCC1	?	14µM*	40µM*	-1	?	-23	?
COc1ccc(OC)c(/C=N/Nc2nncn2/N=C/c2cc(OC)ccc2OC)c1	-5%	?	?	-8	?	-6	30*
O=C(Nc1cccnc1Cl)c1ccc(=O)oc1	45µM*	13µM*	20µM*	-10	22µM*	?	?
COc1ccc(C2=Nn3c(nnc3-c3ccccc3Cl)SC2)cc1OC1CCOC1 (stereo not drawn)	-22%	·	-7%	2	-12%	·	·	Pol kappa inh-2=8.4*
CC1C(=O)N(Cc2cn(CCC3OCCCO3)nn2)CCS(=O)(=O)N1Cc1ccc(-c2ccncc2)cc1 (stereo not drawn)	·	·	-9%	-5	·	-4	·
COCOc1cccc(CN2CCC2(C)C(=O)Nc2ccc(OC)c(OC)c2)c1 (stereo not drawn)	·	·	·	2	·	1	·
CCC(CNc1cc(OC)cc2cccnc12)NC1CCCCC1 (stereo not drawn)	-26%	?	-8%	-28	?	-7	·	GALK confirm=9.4µM*;Redox cycling=3.8µM*;HEK293 tox=-19%
CC(=O)Nc1ccc(/C=N\NC(=O)c2cccc(S(=O)(=O)N(C)C)c2)cc1	·	·	·	3	·	·	·
COc1ccc2c(c1)OC(=O)CC2c1ccccc1OC (stereo not drawn)	-11%	·	-17%	1	?	1	·
O=C(CSc1ncn(-c2ccccc2)n1)Nc1nc2c(s1)CCCC2	0%	32µM*	50µM*	-1	25µM*	·	?
Cc1ccc(C(=O)c2coc3cc([N+](=O)[O-])c(O)c([N+](=O)[O-])c23)cc1	?	20µM*	20µM*	-7	?	-82*	·	Pol kappa inh-2=?
COc1ccc(C)cc1NS(=O)(=O)c1cc(Br)cc2c1N(C(C)=O)C(C)C2 (stereo not drawn)	0%	24%	-11%	-1	-11%	·	·
COc1cccc(NC(=O)Cn2nnc(C(=O)Nc3ccccc3)c2N)c1	-13%	8%	-5%	0	0%	·	·
CCCCOCCCNC(=O)C[C@@H]1C[C@@]2(C(=O)OCC)CCC=C2N(Cc2ccc(Cl)cc2Cl)C1=O	·	·	·	-1	·	25	·
O=C(COC(=O)c1ccc([N+](=O)[O-])o1)Nc1ncc(Cl)cc1Cl	-24%	·	22µM*	-6	?	-27	?
Cc1c(C(=O)O)sc2nc3n(c(=O)c12)CCC3	?	18µM*	7.9µM*	-7	11µM*	?	60*
COc1ccc(CNCC#Cc2ccccc2)cc1	·	·	·	-7	·	·	·
O=S(=O)(Nc1ncccn1)c1cc(Cl)ccc1Cl	-6%	34%	-6%	3	111%	1	·
CCCC(=O)OC12CCCN(C1)/C(=C/c1cccc(Cl)c1)C2 (stereo not drawn)	·	·	·	2	·	·	·
COC(=O)C1=C(C)N(C)C(=O)NC1c1cc2c(cc1[N+](=O)[O-])OCO2 (stereo not drawn)	-13%	?	0%	-2	?	1	·
CCS(=O)(=O)C1=NN2C(=N)/C(=C\c3ccc(OS(=O)(=O)c4ccccc4)cc3)C(=O)N=C2S1	-33%	?	45µM*	-9	?	-79*	·	GALK confirm=38µM*;Redox cycling=3%;HEK293 tox=4%
CCOC(=O)[C@]12CCCCC/C=C\1N(Cc1ccc(OC)cc1)C(=O)[C@H]2CC(=O)NCCC(C)C	·	·	·	-1	·	·	·
CN(C)CCCCCCNc1nccc(N2CCN(C)CC2)n1	-1%	·	·	·	89%	·	·
O=C(O)c1cc(S(=O)(=O)O)cc(Nc2c3ccccc3nc3ccccc23)c1O	?	-7%	22µM*	-10	?	-1	30*	Pol kappa inh-2=17*
COc1cccc(/C(O)=C2/C(=O)C(=O)N(Cc3ccco3)C2c2ccncc2)c1 (stereo not drawn)	-2%	0%	8%	-2	?	1	·
COc1cc(C)c2c(=O)cc(-c3ccccc3)oc2c1	-9%[60.1 µM]	·	·	·	·	·	·
COCc1cc(C)n(CC(=O)N/N=C/c2ccc(-c3ccc(Cl)c(C(=O)O)c3)o2)c(=O)c1C#N	?	20µM*	10µM*	0	22µM*	?	43*
Cc1ccc(S(=O)(=O)NC(=O)c2ccc(-c3ccc(C)c4ccccc34)o2)cc1	?	?	32µM*	-8	?	?	?
